# Source: ChEMBL document CHEMBL1961873, “Compounds: GSK PKIS; Assays: Nanosyn kinase panel” (2012)
# What was measured:
# [1] = target: 5'-AMP-activated protein kinase catalytic subunit alpha-2 (Homo sapiens) (UniProt P54646); details: at 1 µM
# [2] = target: T1, NUAK family SNF1-like kinase 1 (Homo sapiens) (UniProt O60285); details: at 0.1 µM
# T1 sequence (whole entry): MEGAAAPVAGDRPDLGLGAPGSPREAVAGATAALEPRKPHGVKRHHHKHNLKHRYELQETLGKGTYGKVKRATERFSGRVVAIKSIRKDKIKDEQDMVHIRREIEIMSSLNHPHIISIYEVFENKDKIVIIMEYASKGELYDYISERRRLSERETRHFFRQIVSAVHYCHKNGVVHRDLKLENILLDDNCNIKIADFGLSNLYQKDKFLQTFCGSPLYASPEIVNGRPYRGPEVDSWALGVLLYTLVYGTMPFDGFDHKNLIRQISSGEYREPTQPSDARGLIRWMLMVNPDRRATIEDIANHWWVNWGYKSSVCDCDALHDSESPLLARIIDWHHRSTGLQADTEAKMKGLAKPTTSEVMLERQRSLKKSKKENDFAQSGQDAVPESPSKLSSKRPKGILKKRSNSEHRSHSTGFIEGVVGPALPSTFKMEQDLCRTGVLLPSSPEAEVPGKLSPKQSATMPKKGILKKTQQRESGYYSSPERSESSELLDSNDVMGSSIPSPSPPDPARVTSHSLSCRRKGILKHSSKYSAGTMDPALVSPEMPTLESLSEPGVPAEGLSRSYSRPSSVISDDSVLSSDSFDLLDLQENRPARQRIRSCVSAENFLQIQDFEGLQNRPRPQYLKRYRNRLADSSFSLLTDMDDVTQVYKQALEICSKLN
# [3] = target: T1, NUAK family SNF1-like kinase 1 (Homo sapiens); details: at 1 µM
# [4] = target: T2, Serine/threonine-protein kinase BRSK1 (Homo sapiens) (UniProt Q8TDC3); details: at 0.1 µM
# T2 sequence (whole entry): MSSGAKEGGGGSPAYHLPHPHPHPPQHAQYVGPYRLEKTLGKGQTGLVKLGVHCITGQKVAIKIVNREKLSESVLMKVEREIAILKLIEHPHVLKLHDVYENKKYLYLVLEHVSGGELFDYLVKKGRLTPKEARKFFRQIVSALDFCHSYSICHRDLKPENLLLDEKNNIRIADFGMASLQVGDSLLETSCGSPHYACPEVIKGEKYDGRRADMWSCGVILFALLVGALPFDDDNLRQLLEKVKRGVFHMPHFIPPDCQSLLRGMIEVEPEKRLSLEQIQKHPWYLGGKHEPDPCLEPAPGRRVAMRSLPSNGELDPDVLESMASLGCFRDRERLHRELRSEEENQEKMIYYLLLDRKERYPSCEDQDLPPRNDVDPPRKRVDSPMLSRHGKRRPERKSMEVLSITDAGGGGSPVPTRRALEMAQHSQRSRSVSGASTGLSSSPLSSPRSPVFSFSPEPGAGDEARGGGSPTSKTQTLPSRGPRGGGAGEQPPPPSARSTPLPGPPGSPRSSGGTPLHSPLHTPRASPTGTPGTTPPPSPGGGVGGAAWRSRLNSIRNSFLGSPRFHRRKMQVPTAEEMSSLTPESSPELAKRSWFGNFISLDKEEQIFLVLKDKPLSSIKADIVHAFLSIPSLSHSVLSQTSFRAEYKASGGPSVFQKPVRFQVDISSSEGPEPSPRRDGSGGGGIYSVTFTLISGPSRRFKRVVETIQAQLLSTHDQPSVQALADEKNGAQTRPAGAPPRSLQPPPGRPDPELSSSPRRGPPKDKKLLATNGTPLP
# [5] = target: T2, Serine/threonine-protein kinase BRSK1 (Homo sapiens); details: at 1 µM
# [6] = target: T3, Serine/threonine-protein kinase BRSK2 (Homo sapiens) (UniProt Q8IWQ3); details: at 0.1 µM
# T3 sequence (whole entry): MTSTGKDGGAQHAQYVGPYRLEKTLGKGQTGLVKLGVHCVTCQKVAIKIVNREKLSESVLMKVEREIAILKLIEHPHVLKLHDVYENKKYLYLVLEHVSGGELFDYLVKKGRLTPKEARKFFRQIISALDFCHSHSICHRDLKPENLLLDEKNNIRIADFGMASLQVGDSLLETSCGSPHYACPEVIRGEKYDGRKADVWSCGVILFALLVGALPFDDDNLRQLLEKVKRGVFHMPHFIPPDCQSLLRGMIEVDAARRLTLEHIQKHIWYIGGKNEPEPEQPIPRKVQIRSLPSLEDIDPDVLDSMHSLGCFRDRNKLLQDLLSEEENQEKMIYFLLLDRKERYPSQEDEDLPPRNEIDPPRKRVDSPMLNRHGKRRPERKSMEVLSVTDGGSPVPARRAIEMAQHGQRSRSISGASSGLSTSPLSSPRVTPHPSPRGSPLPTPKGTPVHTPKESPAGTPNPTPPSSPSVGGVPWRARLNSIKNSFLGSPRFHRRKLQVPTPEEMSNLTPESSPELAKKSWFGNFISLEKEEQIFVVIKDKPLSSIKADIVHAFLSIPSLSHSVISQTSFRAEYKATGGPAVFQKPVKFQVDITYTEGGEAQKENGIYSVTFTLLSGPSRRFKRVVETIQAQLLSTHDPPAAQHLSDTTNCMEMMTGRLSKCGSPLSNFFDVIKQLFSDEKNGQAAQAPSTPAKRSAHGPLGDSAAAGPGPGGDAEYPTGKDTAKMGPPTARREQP
# [7] = target: T3, Serine/threonine-protein kinase BRSK2 (Homo sapiens); details: at 1 µM
# [8] = target: Calcium/calmodulin-dependent protein kinase type 1D (Homo sapiens) (UniProt Q8IU85); details: at 0.1 µM
# [9] = target: Calcium/calmodulin-dependent protein kinase type 1D (Homo sapiens) (UniProt Q8IU85); details: at 1 µM
# [10] = target: Calcium/calmodulin-dependent protein kinase type II subunit alpha (Homo sapiens) (UniProt Q9UQM7); details: at 0.1 µM
# [11] = target: Calcium/calmodulin-dependent protein kinase type II subunit alpha (Homo sapiens) (UniProt Q9UQM7); details: at 1 µM
# [12] = target: Calcium/calmodulin-dependent protein kinase type II subunit delta (Homo sapiens) (UniProt Q13557); details: at 0.1 µM
# [13] = target: Calcium/calmodulin-dependent protein kinase type II subunit delta (Homo sapiens) (UniProt Q13557); details: at 1 µM
# [14] = target: T4, Calcium/calmodulin-dependent protein kinase type IV (Homo sapiens) (UniProt Q16566); details: at 0.1 µM
# T4 sequence (whole entry): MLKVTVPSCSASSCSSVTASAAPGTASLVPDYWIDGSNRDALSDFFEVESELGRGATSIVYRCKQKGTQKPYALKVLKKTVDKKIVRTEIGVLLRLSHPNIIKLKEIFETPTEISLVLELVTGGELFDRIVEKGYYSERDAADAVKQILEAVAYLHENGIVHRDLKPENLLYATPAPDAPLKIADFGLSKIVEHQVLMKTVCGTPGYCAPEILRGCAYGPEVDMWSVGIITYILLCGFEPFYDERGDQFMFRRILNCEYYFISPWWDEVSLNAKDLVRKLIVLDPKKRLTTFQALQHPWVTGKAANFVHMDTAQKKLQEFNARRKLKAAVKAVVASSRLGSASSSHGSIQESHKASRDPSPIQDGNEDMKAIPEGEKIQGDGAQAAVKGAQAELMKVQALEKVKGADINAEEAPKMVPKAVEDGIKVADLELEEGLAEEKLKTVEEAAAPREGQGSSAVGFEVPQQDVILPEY
# [15] = target: T4, Calcium/calmodulin-dependent protein kinase type IV (Homo sapiens); details: at 1 µM
# [16] = target: T5, Serine/threonine-protein kinase Chk1 (Homo sapiens) (UniProt O14757); details: at 0.1 µM
# T5 sequence (whole entry): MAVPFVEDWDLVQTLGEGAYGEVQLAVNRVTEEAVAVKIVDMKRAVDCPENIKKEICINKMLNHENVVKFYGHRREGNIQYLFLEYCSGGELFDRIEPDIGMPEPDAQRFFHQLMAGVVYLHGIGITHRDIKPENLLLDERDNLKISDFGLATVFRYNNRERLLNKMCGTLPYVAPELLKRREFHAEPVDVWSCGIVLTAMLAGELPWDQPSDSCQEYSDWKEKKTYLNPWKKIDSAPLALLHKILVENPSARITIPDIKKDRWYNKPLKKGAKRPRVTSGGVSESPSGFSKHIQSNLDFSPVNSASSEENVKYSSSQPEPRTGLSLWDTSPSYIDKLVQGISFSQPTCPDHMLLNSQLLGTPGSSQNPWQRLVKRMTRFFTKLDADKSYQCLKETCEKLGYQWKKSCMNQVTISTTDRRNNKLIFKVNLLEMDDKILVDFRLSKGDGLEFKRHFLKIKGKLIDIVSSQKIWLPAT
# [17] = target: T5, Serine/threonine-protein kinase Chk1 (Homo sapiens); details: at 1 µM
# [18] = target: Serine/threonine-protein kinase Chk2 (Homo sapiens) (UniProt O96017); details: at 0.1 µM
# [19] = target: Serine/threonine-protein kinase Chk2 (Homo sapiens) (UniProt O96017); details: at 1 µM
# [20] = target: Death-associated protein kinase 1 (Homo sapiens) (UniProt P53355); details: at 0.1 µM;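 further: reported figure is the mean inhibition of DAPK1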
# Death-associated protein kinase 1 (Homo sapiens), sequence (P53355 whole entry, looked up): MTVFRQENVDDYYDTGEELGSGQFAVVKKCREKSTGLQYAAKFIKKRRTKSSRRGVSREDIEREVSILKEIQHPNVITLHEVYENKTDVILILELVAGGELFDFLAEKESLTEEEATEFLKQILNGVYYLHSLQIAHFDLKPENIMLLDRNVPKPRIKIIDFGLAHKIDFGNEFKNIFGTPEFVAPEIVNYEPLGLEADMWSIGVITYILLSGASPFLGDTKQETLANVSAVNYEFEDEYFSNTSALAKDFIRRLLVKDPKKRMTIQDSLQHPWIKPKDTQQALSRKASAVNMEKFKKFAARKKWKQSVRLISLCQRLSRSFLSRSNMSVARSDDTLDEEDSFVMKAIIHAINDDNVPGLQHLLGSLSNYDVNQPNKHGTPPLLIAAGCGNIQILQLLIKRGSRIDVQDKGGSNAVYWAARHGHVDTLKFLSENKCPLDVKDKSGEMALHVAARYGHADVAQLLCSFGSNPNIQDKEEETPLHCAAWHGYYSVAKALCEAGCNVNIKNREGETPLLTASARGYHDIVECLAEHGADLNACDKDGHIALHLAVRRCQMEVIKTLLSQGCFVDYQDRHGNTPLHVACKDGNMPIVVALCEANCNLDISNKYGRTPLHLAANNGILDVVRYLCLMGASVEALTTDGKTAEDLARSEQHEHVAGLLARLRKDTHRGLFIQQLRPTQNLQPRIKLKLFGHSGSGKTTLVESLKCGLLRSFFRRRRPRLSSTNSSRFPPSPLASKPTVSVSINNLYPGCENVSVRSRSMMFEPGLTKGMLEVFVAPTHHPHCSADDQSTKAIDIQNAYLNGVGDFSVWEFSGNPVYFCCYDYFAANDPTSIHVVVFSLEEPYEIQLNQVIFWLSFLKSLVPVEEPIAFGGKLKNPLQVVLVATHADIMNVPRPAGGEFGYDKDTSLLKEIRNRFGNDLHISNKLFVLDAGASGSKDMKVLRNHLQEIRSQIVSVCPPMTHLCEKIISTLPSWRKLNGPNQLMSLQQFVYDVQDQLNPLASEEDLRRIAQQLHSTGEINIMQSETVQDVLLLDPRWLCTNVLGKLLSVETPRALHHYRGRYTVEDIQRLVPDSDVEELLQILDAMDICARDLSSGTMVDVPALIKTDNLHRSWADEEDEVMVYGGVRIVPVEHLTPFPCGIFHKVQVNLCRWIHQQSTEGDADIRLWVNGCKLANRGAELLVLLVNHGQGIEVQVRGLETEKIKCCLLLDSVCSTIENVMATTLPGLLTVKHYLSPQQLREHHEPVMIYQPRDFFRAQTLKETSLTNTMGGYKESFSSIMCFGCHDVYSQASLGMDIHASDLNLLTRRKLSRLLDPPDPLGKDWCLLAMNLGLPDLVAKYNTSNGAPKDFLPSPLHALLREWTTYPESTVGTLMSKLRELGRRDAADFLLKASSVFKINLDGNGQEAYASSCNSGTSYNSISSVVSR
# Calcium/calmodulin-dependent protein kinase type II subunit delta (Homo sapiens), sequence (Q13557 whole entry): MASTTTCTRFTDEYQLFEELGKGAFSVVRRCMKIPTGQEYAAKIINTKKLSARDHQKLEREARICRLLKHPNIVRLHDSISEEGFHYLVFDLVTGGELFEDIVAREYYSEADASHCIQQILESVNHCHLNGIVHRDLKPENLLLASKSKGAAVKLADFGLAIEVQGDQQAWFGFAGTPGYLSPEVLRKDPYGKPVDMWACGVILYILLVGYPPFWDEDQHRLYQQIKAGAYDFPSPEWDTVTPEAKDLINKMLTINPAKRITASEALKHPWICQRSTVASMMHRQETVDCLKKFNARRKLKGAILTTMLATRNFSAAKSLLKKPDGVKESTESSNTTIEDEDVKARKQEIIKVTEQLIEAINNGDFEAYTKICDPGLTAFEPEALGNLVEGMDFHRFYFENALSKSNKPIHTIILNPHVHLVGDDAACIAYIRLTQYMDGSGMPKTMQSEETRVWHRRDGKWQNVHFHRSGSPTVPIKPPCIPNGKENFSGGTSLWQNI
# Calcium/calmodulin-dependent protein kinase type 1D (Homo sapiens), sequence (Q8IU85 whole entry, looked up): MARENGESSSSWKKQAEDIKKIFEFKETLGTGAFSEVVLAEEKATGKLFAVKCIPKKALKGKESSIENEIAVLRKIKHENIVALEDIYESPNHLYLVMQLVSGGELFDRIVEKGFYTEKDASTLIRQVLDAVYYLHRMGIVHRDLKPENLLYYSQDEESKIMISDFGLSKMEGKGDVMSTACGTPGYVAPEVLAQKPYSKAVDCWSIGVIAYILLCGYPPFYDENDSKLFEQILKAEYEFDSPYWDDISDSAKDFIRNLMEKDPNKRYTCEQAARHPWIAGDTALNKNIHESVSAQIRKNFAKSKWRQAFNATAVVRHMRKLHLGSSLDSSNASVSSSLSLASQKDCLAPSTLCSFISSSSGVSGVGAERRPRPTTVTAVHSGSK
# 5'-AMP-activated protein kinase catalytic subunit alpha-2 (Homo sapiens), sequence (P54646 whole entry, looked up): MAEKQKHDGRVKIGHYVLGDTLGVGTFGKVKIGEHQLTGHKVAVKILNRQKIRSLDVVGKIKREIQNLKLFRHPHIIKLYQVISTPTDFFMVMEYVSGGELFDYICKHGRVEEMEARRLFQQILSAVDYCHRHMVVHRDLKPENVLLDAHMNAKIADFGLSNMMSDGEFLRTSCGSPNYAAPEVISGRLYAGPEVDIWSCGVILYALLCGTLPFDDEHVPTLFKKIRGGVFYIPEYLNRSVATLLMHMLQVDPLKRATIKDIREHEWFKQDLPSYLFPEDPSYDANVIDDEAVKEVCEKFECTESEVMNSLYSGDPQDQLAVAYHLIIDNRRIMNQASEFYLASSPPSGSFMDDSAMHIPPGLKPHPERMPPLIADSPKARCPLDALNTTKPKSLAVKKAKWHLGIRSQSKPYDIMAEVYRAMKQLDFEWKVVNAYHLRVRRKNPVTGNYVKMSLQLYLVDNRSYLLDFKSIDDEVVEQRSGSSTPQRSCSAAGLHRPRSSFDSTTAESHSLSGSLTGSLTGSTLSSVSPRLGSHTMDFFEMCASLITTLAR
# Calcium/calmodulin-dependent protein kinase type II subunit alpha (Homo sapiens), sequence (Q9UQM7 whole entry): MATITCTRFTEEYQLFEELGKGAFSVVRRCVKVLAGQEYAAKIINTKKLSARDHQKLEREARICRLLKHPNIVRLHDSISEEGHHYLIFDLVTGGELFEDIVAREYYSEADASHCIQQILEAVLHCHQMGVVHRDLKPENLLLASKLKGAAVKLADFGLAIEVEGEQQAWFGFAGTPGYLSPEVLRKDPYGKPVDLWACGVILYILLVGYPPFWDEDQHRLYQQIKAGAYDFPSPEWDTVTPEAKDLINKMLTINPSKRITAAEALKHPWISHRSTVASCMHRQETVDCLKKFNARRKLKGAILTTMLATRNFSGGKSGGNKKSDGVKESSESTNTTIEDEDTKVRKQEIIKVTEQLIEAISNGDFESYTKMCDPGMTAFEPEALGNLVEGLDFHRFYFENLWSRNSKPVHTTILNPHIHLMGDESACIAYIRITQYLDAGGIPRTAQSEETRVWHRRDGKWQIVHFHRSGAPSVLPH
# Serine/threonine-protein kinase Chk2 (Homo sapiens), sequence (O96017 whole entry): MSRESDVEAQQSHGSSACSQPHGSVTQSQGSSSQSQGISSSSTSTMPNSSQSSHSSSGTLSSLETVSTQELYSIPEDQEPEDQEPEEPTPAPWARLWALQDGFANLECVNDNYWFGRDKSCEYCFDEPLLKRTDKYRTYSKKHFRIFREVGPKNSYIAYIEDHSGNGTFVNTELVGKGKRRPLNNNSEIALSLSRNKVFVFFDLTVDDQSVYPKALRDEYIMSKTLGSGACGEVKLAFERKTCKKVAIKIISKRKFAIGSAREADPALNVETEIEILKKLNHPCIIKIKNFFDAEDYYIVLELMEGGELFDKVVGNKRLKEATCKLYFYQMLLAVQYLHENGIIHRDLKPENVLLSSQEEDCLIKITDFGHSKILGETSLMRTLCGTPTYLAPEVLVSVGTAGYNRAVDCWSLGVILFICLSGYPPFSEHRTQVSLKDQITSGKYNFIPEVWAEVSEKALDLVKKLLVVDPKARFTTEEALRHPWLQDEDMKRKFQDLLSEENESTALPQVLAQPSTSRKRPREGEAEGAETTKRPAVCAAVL
SMILES,inhibition [1] [%],inhibition [2] [%],inhibition [3] [%],inhibition [4] [%],inhibition [5] [%],inhibition [6] [%],inhibition [7] [%],inhibition [8] [%],inhibition [9] [%],inhibition [10] [%],inhibition [11] [%],inhibition [12] [%],inhibition [13] [%],inhibition [14] [%],inhibition [15] [%],inhibition [16] [%],inhibition [17] [%],inhibition [18] [%],inhibition [19] [%],inhibition [20] [%]
NC(=O)c1cccc(Nc2nccc(Nc3cccc(F)c3)n2)c1,3.97,23,58.2,1.64,7.42,0.1,8.9,0.4,3.1,2.84,0.53,0.45,2.08,1.09,1.02,0.04,1.52,-0.9,2.39,0.65
CCCN1CCCC(c2ccc(Nc3nc(Nc4cc(F)ccc4C(N)=O)c4cc[nH]c4n3)c(OC)c2)C1 (stereo not given),10.7,30.2,59.7,2.61,1.82,2.57,2.9,15.8,61.1,11,44.9,26.9,72.8,7.83,36.1,-4.38,8.07,48.9,79.1,3.54
Cc1ccc2c(c1)/C(=N/Nc1ccc(S(N)(=O)=O)cc1)C(=O)N2,12.3,21.7,62.2,2.87,9.92,3.09,12.8,2.35,2.43,2.02,2.25,1.2,3.28,1.05,2.05,0.25,3.5,0.04,0.67,0.46
CCS(=O)(=O)c1ccc(OC)c(Nc2ncc(-c3cccc(OC)c3)o2)c1,4.19,2.41,13.4,1.53,-0.15,0.33,0.66,0.03,1.97,2.7,6.74,1.91,9.35,-0.13,1.2,1.44,3.19,1.56,2.17,2.65
CN1CCN(C(=O)c2ccc(NC(=O)Nc3ccc(N(C)c4ccnc(Nc5ccc(CS(C)(=O)=O)cc5)n4)cc3)cc2)CC1,7.01,0.11,44.5,0.56,2.28,0.38,7.68,0.6,2.18,1.63,3.13,1.38,3.39,1.22,1.48,1.47,2.64,5.54,39.4,2.86
Cc1ccc2c(-c3ccnc(Nc4ccc5c(c4)OCCO5)n3)c(-c3ccc(C(F)(F)F)cc3)nn2n1,1.71,-1.23,1.59,-0.85,1.31,0.24,0.79,0.52,9.99,0.68,-1.51,0.22,-0.06,2.15,0.11,1.74,0.1,-0.69,-0.6,2.74
